Most compounds without a hit are left out; they make up all but 17% or so of the library.
TDP1 cell CPT: DT40-hTDP1 cell growth loss with CPT. Potency, µM (titrated, usually from 46.2 µM), inactives show at the top dose activity change, negative = growth inhibition, usual class: inhibitors. actives 12% (n = 420,000). chicken DT40 Tdp1-/-;hTDP1 cells + 20 nM CPT, ATP luminescence, 48 h; further: on the % scale 0 is the no-effect control and ±100 the full control effect; nearly all actives have a fitted effect of over 55% in size
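Chicken DT40 Tdp1-/- cells complemented with human TDP1, 400 cells/well, exposed to compounds plus 20 nM camptothecin for at least 48 h at 37 C; viability read as ATP content by CellTiter-Glo luminescence.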
HepG2 tox: counter-screen for TGF-b inhibitors: cytotoxicity in HepG2 cells; actives 0.76% (n = 410,000); Potency, µM (series often up to 46.1 µM), for the others: top-dose activity change, negative = cytotoxicity, actives largely listed as cytotoxic; HepG2 CAGA-GFP viability, ATP luminescence, 18 h; AID 588856
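CellTiter-Glo luminescence gave cytotoxicity after 18 hours at 37 degrees C. The cells were HepG2 CAGA-GFP in 1% FBS DMEM, stimulated with 500 pg/mL TGF-beta after compound addition. %Activity was normalised to no-cell wells (complete cell-killing) and DMSO (no toxicity), and curves were fitted and classified.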
HT1080 IDH1KD tx: HT-1080 IDH1 knockdown cell toxicity (counter line). HT-1080 IDH1 knockdown viability, ATP luminescence, 48 h. Potency, µM (titrated, usually from 46.1 µM), without a hit: at the highest dose activity, negative = toxicity, most hits filed as cytotoxic. actives 2% (n = 360,000);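 further: 0% = DMSO wells and -100% = cell-free medium wells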
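Knockdown cells (IDH1KD HT-1080) received compounds 2 h after plating at 750 cells/well and were kept 48 h at 37 °C in 5% FBS RPMI. A CellTiter-Glo luminescence read gave % activity for curve fitting.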
HT1080NT lethal: kills 2HG-producing HT-1080-NT fibrosarcoma cells | HT-1080-NT fibrosarcoma viability, CellTiter-Glo ATP luminescence, 48 h | Potency, µM (doses to about 46.1 µM), inactives show at the highest dose activity, negative = less viability, actives largely listed as cytotoxic | actives 1.6% (n = 360,000) | AID 686970;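 further: NT is the 2HG producing partner of a matched IDH1 knockdown line; 0% = DMSO-treated cells and -100% = media-only wells without cells; nearly all actives have a fitted effect of over 55% in size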
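Fibrosarcoma NT cells, 750 per well in 5% FBS RPMI, were exposed to compound for 48 hours. Viability: CellTiter-Glo luminescence.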
TDP1 cell noCPT: qHTS for Inhibitors of human tyrosyl-DNA phosphodiesterase 1 (TDP1): qHTS in cells in absence of CPT; Potency, µM (titrated, usually from 46.2 µM), without a hit: top-dose activity change, negative = growth inhibition, actives largely listed as inhibitors; DT40 Tdp1-/- hTDP1 cells, no CPT, ATP luminescence, 48 h; actives 15% (n = 420,000); further: on the % scale 0 is the no-effect control and ±100 the full control effect; nearly all actives have a fitted effect of over 55% in size
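Growth kinetics read by CellTiter-Glo luminescence after ≥48 hr at 37 °C. Cells: DT40 Tdp1-/- stably carrying human TDP1, 400 per well, compound exposure in the absence of CPT (DMSO vehicle).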
TGFb inhibitor: blocks TGF-b signaling. HepG2 CAGA-GFP TGF-b/SMAD3 reporter, GFP fluorescence, 18 h; TGF-beta stimulated, 500 pg/mL final. Potency, µM (doses to about 46.1 µM), without a hit: at the top dose activity, negative = inhibition, usual class: inhibitors. actives 1.2% (n = 410,000). AID 588855; further: on the % scale 0 is the no-effect control and ±100 the full control effect; nearly all actives have a fitted effect of over 65% in size
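Smad-responsive CAGA-GFP expression was quantified in HEPG2 cells exposed to compounds and 500 pg/mL final TGF-beta for 18 h at 37 degrees C; unstimulated wells defined full inhibition.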
Active calls of the source: *; [ ] = remark or other dose. The call rests on the fitted dose curve; in most records, active means well fitted curve in the direction sought with a large enough effect; inconclusive means small, poorly fitted or top-dose-only effect, or another doubt; inactive means no such curve, though single readings can be large; an effect the other way counts as inactive or inconclusive. Potency means the concentration at half of the fitted maximal effect.

Results for COc1ccc(CN2CCN(Cc3c[nH]c4ccccc34)CC2)cc1OC ?
TDP1 cell CPT: -29%; HepG2 tox: -38%; HT1080 IDH1KD tx: -14%; HT1080NT lethal: 0%; TDP1 cell noCPT: -12%; TGFb inhibitor: -13%

Results for O=[N+]([O-])c1c(C(Cl)Cl)nn(-c2ccccc2)c1N1CCOCC1 ?
TDP1 cell CPT: inconclusive; HepG2 tox: -26%; HT1080 IDH1KD tx: -9%; HT1080NT lethal: -12%; TDP1 cell noCPT: -27%; TGFb inhibitor: -9%

What do the screens show for `CCN(C(=O)Cc1ccccc1OC)c1nnc(-c2ccncc2)s1`?
TDP1 cell CPT: inconclusive; HepG2 tox: -5%; HT1080 IDH1KD tx: -5%; HT1080NT lethal: inconclusive; TDP1 cell noCPT: 15µM*; TGFb inhibitor: -20%

How did O=C(CCNC(=O)c1ccc(Br)cc1)NNC(=O)c1ccccc1O do in these assays?
TDP1 cell CPT: inconclusive; HepG2 tox: -35%; HT1080 IDH1KD tx: inconclusive; HT1080NT lethal: -15%; TDP1 cell noCPT: 23µM*; TGFb inhibitor: inconclusive

Results for COc1ccc(/C=C/C(=O)NC(=S)Nc2ccccc2)cc1OC ?
TDP1 cell CPT: 11%; HepG2 tox: -6%; HT1080 IDH1KD tx: 27%; HT1080NT lethal: 20%; TDP1 cell noCPT: -15%; TGFb inhibitor: -6%

Results for COCCn1c(SCC(=O)c2c(C)[nH]c3ccccc23)nc2cc(C(=O)NC(C)C)ccc2c1=O ?
TDP1 cell CPT: 12µM*; HepG2 tox: -19%; TDP1 cell noCPT: 16µM*; TGFb inhibitor: inconclusive

What do the screens show for `CCCC[n+]1c2ccccc2cc2ccccc21`?
TDP1 cell CPT: 2.3µM*; HepG2 tox: -23%; HT1080 IDH1KD tx: inconclusive; HT1080NT lethal: 23µM*; TDP1 cell noCPT: 2.1µM*; TGFb inhibitor: inconclusive

Results for NC(COCc1ccccc1)c1csc(Nc2ccc(C(F)(F)F)cn2)n1 (stereo not drawn) ?
TDP1 cell CPT: inconclusive; HepG2 tox: -92%; HT1080 IDH1KD tx: inconclusive; HT1080NT lethal: inconclusive; TDP1 cell noCPT: inconclusive; TGFb inhibitor: inconclusive

How did CN1CCN(NC(=O)/C=C/c2cccc(Cl)c2)CC1 do in these assays?
TDP1 cell CPT: 4%; HepG2 tox: 0%; HT1080 IDH1KD tx: -7%; HT1080NT lethal: -9%; TDP1 cell noCPT: 17%; TGFb inhibitor: 19%

How did COc1ccc(OC)c(-c2cc(Cl)c3c(c2)CC(CNC(=O)c2coc4c2C(=O)CCC4)O3)c1 (stereo not drawn) do in these assays?
TDP1 cell CPT: 15%[9.04 µM]; TDP1 cell noCPT: -15%

How did Cc1cc(-n2c(C)cc(C(=O)CSc3nc4ccccc4c(=O)n3Cc3ccco3)c2C)no1 do in these assays?
TDP1 cell CPT: 23µM*; HepG2 tox: -9%; HT1080 IDH1KD tx: -4%; HT1080NT lethal: -2%; TDP1 cell noCPT: 21µM*; TGFb inhibitor: 7%

What do the screens show for `O=C1C2C(c3cccc(/C=C/c4ccccc4)c3)CC=CC2C(c2ccc(C(F)(F)F)cc2)N1Cc1ccccc1` (stereo not drawn)?
TDP1 cell CPT: 15µM*; HepG2 tox: 4%; HT1080 IDH1KD tx: -3%; HT1080NT lethal: -6%; TDP1 cell noCPT: inconclusive; TGFb inhibitor: -11%

How did CC(OC(=O)Cn1nnc2ccccc21)C(=O)NC1CCCC1 (stereo not drawn) do in these assays?
TDP1 cell CPT: 16%; HepG2 tox: -5%; HT1080 IDH1KD tx: 6%; HT1080NT lethal: 7%; TDP1 cell noCPT: -4%; TGFb inhibitor: 7%

What do the screens show for `CCCS(=O)(=O)NCCc1csc2nc(-c3ccc(OC)cc3)nn12`?
TDP1 cell CPT: inconclusive; HepG2 tox: -5%; TDP1 cell noCPT: inconclusive; TGFb inhibitor: -9%

Results for COC(=O)c1ccc(-n2c(/C=C\c3cccc(Br)c3)nc3ccccc3c2=O)cc1 ?
TDP1 cell CPT: 5.2µM*; HepG2 tox: -28%; TDP1 cell noCPT: 2.9µM*; TGFb inhibitor: -21%

What do the screens show for `COc1ccc(OC)c(C2=NOC(C(=O)NCC3CCCO3)C2)c1` (stereo not drawn)?
TDP1 cell CPT: inconclusive; HepG2 tox: -2%; HT1080 IDH1KD tx: -2%; HT1080NT lethal: 8%; TDP1 cell noCPT: -3%; TGFb inhibitor: 4%

How did CN(C)c1ccc(S(=O)(=O)N2CCCCC2)cc1NC(=O)C1CSC2(C)CCC(=O)N12 (stereo not drawn) do in these assays?
TDP1 cell CPT: -25%; HepG2 tox: -9%; HT1080 IDH1KD tx: 0%; HT1080NT lethal: 0%; TDP1 cell noCPT: 26µM*; TGFb inhibitor: -12%

Results for CCCn1c(=O)c(C(=O)Nc2ccccc2N)c(O)c2ccccc21 ?
TDP1 cell CPT: 26µM*; HepG2 tox: -15%; HT1080 IDH1KD tx: 3%; HT1080NT lethal: 6%; TDP1 cell noCPT: inconclusive; TGFb inhibitor: -4%

How did Cn1nc(CC#N)c2c(=N)n(N)cnc21 do in these assays?
TDP1 cell CPT: 11%; HepG2 tox: -5%; HT1080 IDH1KD tx: 16%; HT1080NT lethal: 8%; TDP1 cell noCPT: 3%; TGFb inhibitor: 9%

How did COC(=O)c1ccccc1NC(=O)CCC(=O)N1CC(C)Oc2ccc(C)cc21 (stereo not drawn) do in these assays?
TDP1 cell CPT: 15µM*; HepG2 tox: -2%; HT1080 IDH1KD tx: 1%; HT1080NT lethal: 10%; TDP1 cell noCPT: inconclusive; TGFb inhibitor: -1%

What do the screens show for `Cc1cc2ccccc2n1CCNC(=O)C1CC1`?
TDP1 cell CPT: 15µM*; HepG2 tox: 3%; HT1080 IDH1KD tx: -1%; HT1080NT lethal: 21%; TDP1 cell noCPT: -21%; TGFb inhibitor: 6%

What do the screens show for `CC(=O)Nc1ccc(C2Nc3c(C)cc(C)cc3-c3cc(C)nn32)cc1` (stereo not drawn)?
TDP1 cell CPT: 18µM*; HepG2 tox: -17%; TDP1 cell noCPT: inconclusive; TGFb inhibitor: 3%

What do the screens show for `Cn1c(-c2ccc3ccccc3n2)nc2cnccc21`?
TDP1 cell CPT: 18µM*; HepG2 tox: 3%; HT1080 IDH1KD tx: -2%; HT1080NT lethal: -4%; TDP1 cell noCPT: 15µM*; TGFb inhibitor: inconclusive

High-throughput results deposited in PubChem BioAssay by National Center for Advancing Translational Sciences (NCATS).
